Test [1] can be described thus: phospholipid biosynthesis inhibitors in animal cells, primary screen, cell-based, LOPAC library, screen 4 (AID 1347384; call rule not given here). The note with it: phospholipid biosynthesis inhibition screen, at 10 µM.
A short description of test [2]: survival rescue of mitochondrial mutant cells in low glucose, primary screen, MELAS cybrids, Rieske KO mouse fibroblasts, CellTiter-Glo (AID 1508586;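 note: z relative to plate mean and SD of compound and empty wells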). (Cellular ATP, detected with luciferase, serves as a proxy for viable cell number.)
A short description of test [3]: viability rescue of complex I mutant cybrids, primary screen, cell-based, galactose medium, ATP luminescence (AID 1645843;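 active = z-score of at least 1.8 in each of two replicates, scored against plate mean and spread of sample wells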;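 note: positive z means more ATP and so rescue of galactose-driven cybrid death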). The note with it: complex I mutant cybrid cells, 72 h, stronger effect = higher value.
In test [4] the target is NAD(+) hydrolase SARM1 (Homo sapiens) (UniProt Q6SZW1). The test can be described thus: SARM1 TIR NADase inhibitors, cell lysate, NAD-Glo luminescence (AID 1508614;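 active = compound whose remaining NAD level is above about 45 nM, limit read from the data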;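 note: higher remaining NAD means stronger inhibition of SARM1 NADase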). The note with it: SAM-TIR HEK293T lysate NADase, at 1 µM, stronger effect = higher value.
Test [5] concerns the target Mitogen-activated protein kinase 7 (Homo sapiens) (UniProt Q13164). Nature of the test: ERK5 transactivation activators in reporter cells, primary screen, cell-based, HTS (AID 1508626;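 active = luciferase signal above three times the same-plate solvent-only control wells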;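 note: luciferase driven by Gal4-ERK5 fusion binding five Gal4 sites before minimal TATA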). The note with it: HeLa Gal4-ERK5 transactivation, 18 h, at 5 µM, stronger effect = higher value.
Setting [6] is: MELAS cybrid survival, CellTiter-Glo 48 h, stronger effect = higher value.
[7] abbreviates: Rieske KO mouse fibroblast survival, CellTiter-Glo 72 h.

Several values for one entry are separate records, joined by “and”; a condition that tells them apart may be missing. Equal values may be shown once. Activity calls are given as the source filed them.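 Rule for the calls, unless noted: active = mean z-score across replicates of 1.96 or higher in either the MELAS or the Rieske mutant cell line; inactive = the rest.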

Mitogen-activated protein kinase 7 (Homo sapiens), sequence (Q13164 whole entry, looked up, the tested form may be a part): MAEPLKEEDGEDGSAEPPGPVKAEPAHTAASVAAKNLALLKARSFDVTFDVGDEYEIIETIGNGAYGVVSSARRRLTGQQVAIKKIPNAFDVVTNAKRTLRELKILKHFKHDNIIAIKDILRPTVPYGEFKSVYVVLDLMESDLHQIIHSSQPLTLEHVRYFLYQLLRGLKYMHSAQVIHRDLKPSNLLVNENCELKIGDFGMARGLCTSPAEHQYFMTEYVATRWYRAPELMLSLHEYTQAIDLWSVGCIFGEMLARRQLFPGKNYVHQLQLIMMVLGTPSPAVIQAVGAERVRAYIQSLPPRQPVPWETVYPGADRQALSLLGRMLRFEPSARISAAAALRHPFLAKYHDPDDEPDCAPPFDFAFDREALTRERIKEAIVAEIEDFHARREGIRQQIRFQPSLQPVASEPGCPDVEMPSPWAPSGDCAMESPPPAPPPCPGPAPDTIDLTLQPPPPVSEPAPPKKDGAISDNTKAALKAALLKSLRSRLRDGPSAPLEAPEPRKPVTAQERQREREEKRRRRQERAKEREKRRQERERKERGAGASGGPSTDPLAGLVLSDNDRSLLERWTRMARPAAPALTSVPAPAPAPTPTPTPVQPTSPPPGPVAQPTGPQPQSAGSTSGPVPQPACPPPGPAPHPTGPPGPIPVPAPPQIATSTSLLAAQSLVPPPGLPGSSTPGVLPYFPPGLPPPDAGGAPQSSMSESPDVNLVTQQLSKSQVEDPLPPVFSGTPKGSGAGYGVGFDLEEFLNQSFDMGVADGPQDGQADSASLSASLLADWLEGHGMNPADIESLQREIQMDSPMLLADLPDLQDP
NAD(+) hydrolase SARM1 (Homo sapiens), sequence (Q6SZW1 whole entry, looked up, the tested form may be a part): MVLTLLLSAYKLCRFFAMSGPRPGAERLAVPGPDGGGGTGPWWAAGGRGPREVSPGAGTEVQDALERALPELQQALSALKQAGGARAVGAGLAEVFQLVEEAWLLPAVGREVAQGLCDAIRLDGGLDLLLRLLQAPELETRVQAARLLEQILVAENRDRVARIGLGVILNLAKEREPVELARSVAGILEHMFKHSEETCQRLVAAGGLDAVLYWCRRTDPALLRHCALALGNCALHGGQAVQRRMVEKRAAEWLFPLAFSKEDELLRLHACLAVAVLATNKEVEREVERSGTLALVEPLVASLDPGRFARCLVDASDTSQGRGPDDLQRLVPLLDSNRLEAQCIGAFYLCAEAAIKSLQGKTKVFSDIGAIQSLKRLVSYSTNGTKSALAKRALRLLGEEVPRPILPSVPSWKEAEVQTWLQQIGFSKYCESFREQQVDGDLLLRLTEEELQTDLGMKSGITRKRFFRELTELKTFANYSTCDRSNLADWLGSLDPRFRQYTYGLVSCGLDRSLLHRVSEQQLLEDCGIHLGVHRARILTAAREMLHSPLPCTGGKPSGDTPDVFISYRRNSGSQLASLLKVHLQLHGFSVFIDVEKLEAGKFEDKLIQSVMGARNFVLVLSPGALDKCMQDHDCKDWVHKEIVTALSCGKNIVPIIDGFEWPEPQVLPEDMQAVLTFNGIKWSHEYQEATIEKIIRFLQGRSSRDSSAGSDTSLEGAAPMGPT

Consider `NS(=O)(=O)Cc1noc2ccccc12`, for which the molecule was called inactive in test [1]. In addition, the z-score in test [2] (setting [6]) was 0.598 (inactive) and -0.977 (inactive) and -0.661 (inactive); in test [2] (setting [7]), -0.432 and -0.0491 and -0.914; in test [3], 1.1 (inactive) and -0.005 (inactive) and 0.465 (inactive).
As to `Clc1ccc2c(c1)CCc1cccnc1C2=C1CCNCC1`, the z-score in test [2] (setting [6]) was -0.116 (inactive) and -0.424 (inactive) and -0.172 (inactive); in test [2] (setting [7]), -0.231 and 0.543 and -0.35; in test [3], -1.23 (inactive) and -1.54 (inactive). For the same molecule, the remaining NAD in test [4] was 10 nM (inactive). In addition, in test [5], the luciferase signal was 32 AU (inactive) and 40 AU (inactive).
Regarding `CCOC(=O)C1=C(C)NC(C)=C(C(=O)OC)C1c1cccc(Cl)c1Cl` (centres undefined), the molecule was classed as inactive in test [1]. Further, the z-score in test [2] (setting [6]) is -0.244 (inactive) and -0.163 (inactive) and -0.233 (inactive); in test [2] (setting [7]), -0.0889 and -0.113 and 0.553; in test [3] it was -1.02 (inactive) and -1.48 (inactive) and 1.76 (inactive). Besides, the remaining NAD in test [4] was 10 nM (inactive).
Take `Clc1ccccc1C(c1ccccc1)(c1ccccc1)n1ccnc1`: the outcome in test [1] was inactive. Further, the z-score in test [2] (setting [6]) is -0.333 (inactive) and -0.755 (inactive); in test [2] (setting [7]), 0.273 and 0.133; in test [3] it was -1.52 (inactive) and -1.44 (inactive). Also, in test [4], the remaining NAD is 10 nM (inactive). Besides, the luciferase signal in test [5] was 72 AU (inactive).
Turning to `O=C1c2cccc3c2[C@H](CCC3)CN1[C@@H]1CN2CCC1CC2`, the z-score is 0.942 (inactive) in test [2] (setting [6]) and 0.737 in test [2] (setting [7]).
Regarding `CC(N)C(=O)OC(C)(C)Cc1ccc(Cl)cc1` (centres undefined), in test [1], the molecule was called inactive. Besides, the remaining NAD in test [4] is 10 nM (inactive). Also, the luciferase signal in test [5] was 92 AU (inactive).
Turning to `O=C1NCC2(CCN(CCc3ccccc3)CC2)O1`, the call in test [1] was inactive. Besides, the z-score in test [2] (setting [6]) was -0.249 (inactive) and 0.534 (inactive); in test [2] (setting [7]), -0.174 and -0.0853; in test [3], 0.155 (inactive). Besides, in test [4], the remaining NAD was 10 nM (inactive). Also, in test [5], the luciferase signal was 52 AU (inactive).
On to `Cc1scc2c1N(C(=O)CN1CCN(C)CC1)c1ccccc1NC2=O`, for which the outcome in test [1] was inactive. In addition, the z-score in test [2] (setting [6]) was 0.644 (inactive) and 0.966 (inactive); in test [2] (setting [7]), 0.467 and 0.592; in test [3], 0.33 (inactive) and 0.02 (inactive) and 0.68 (inactive). Moreover, the remaining NAD in test [4] was 10 nM (inactive).
In the case of `COc1cc(C(=O)OCCCN2CCCN(CCCOC(=O)c3cc(OC)c(OC)c(OC)c3)CC2)cc(OC)c1OC`, the call in test [1] was inactive. Further, the z-score in test [2] (setting [6]) was 0.925 (inactive) and 0.274 (inactive); in test [2] (setting [7]), 0.203 and 0.937; in test [3], -0.89 (inactive) and 0.995 (inactive) and -0.26 (inactive). In addition, in test [4], the remaining NAD was 10 nM (inactive).
Regarding `O=C1[C@H]2CCCC[C@H]2C(=O)N1CCCCN1CCN(c2nsc3ccccc23)CC1`, the z-score is 1.02 (inactive) in test [2] (setting [6]) and 0.693 in test [2] (setting [7]).
With `Nc1ccc(O)c(C(=O)O)c1`, the z-score in test [2] (setting [6]) is -0.293 (inactive) and -0.757 (inactive) and 0.532 (inactive); in test [2] (setting [7]), 0.059 and -0.214 and -0.391; in test [3], 0.62 (inactive) and 0.46 (inactive). Moreover, the remaining NAD in test [4] was 10 nM (inactive). For the same molecule, the luciferase signal in test [5] is 48 AU (inactive).
`CCCCNc1ccc(C(=O)OCCN(C)C)cc1`: the outcome in test [1] was inactive. Besides, the z-score in test [2] (setting [6]) was -0.338 (inactive) and -0.454 (inactive); in test [2] (setting [7]), -0.0172 and -0.0428; in test [3] it was -0.23 (inactive). Also, the remaining NAD in test [4] was 10 nM (inactive). In addition, the luciferase signal in test [5] is 76 AU (inactive).
With `c1cnc(N2CCN(Cc3ccc4c(c3)OCO4)CC2)nc1`, the outcome in test [1] was inactive. In addition, the z-score was -0.549 (inactive) and -0.596 (inactive) in test [2] (setting [6]); -0.536 and 0.482 in test [2] (setting [7]).
As to `CCO/C([O-])=N/c1c[n+](N2CCOCC2)no1`, the z-score in test [2] (setting [6]) is 0.408 (inactive) and -0.37 (inactive); in test [2] (setting [7]) it was 0.123 and -0.771; in test [3], 0.905 (inactive) and 0.425 (inactive). Further, the remaining NAD in test [4] was 10 nM (inactive). Besides, the luciferase signal in test [5] was 56 AU (inactive).
Regarding `CN(C)C(=O)Oc1cccc([N+](C)(C)C)c1`, the molecule was called inactive in test [1]. Moreover, the z-score in test [2] (setting [6]) is 0.498 (inactive) and -0.72 (inactive); in test [2] (setting [7]), 0.395 and -0.634; in test [3], 0.53 (inactive) and 0.21 (inactive). Further, the remaining NAD in test [4] is 10 nM (inactive). In test [5], the luciferase signal is 48 AU (inactive).
For `CC(=O)O[C@]1(C(C)=O)CC[C@H]2[C@@H]3C=C(Cl)C4=CC(=O)CC[C@]4(C)[C@H]3CC[C@@]21C`, the z-score in test [2] (setting [6]) is -0.83 (inactive); in test [2] (setting [7]) it was 0.517. Further, the remaining NAD in test [4] is 10 nM (inactive). Moreover, the luciferase signal in test [5] is 76 AU (inactive).
For the molecule `Brc1c(NC2=NCCN2)ccc2nccnc12`, in test [1], the result was inactive. For the same molecule, the z-score in test [2] (setting [6]) is -0.224 (inactive) and -0.413 (inactive); in test [2] (setting [7]) it was -0.21 and -1.29; in test [3], 0.235 (inactive) and -0.385 (inactive) and -0.11 (inactive).
With `C#CCN(C)Cc1ccccc1`, in test [1], the call was inactive. Moreover, the z-score in test [2] (setting [6]) was -0.298 (inactive) and 0.205 (inactive); in test [2] (setting [7]), -0.334 and 0.464; in test [3], 0.465 (inactive) and 0.37 (inactive). Moreover, the remaining NAD in test [4] was 10 nM (inactive). Besides, the luciferase signal in test [5] is 60 AU (inactive).
Take `C[N+](C)(C)CCOC(N)=O`: the molecule was classed as inactive in test [1]. The z-score was -0.544 (inactive) and -0.486 (inactive) in test [2] (setting [6]); -1.06 and 1.01 in test [2] (setting [7]); 0.575 (inactive) and 0.535 (inactive) in test [3]. Also, the remaining NAD in test [4] was 12 nM (inactive). For the same molecule, the luciferase signal in test [5] is 72 AU (inactive).
As to `Cc1cccc(C)c1OCC(C)N` (centres undefined), in test [1], the molecule was classed as inactive. In addition, the z-score in test [2] (setting [6]) was -0.0413 (inactive) and -0.119 (inactive); in test [2] (setting [7]), -0.286 and -0.0916; in test [3] it was -0.045 (inactive) and 0.78 (inactive) and -0.055 (inactive). Besides, the remaining NAD in test [4] was 10 nM (inactive). The luciferase signal in test [5] is 52 AU (inactive).
`O=C1CC2(CCCC2)CC(=O)N1CCCCN1CCN(c2ncccn2)CC1`: the result in test [1] was inactive. Besides, the z-score in test [2] (setting [6]) is 0.0234 (inactive) and -0.506 (inactive) and -2.15 (inactive); in test [2] (setting [7]), -3.18 and -0.781 and 0.669. Moreover, in test [4], the remaining NAD was 10 nM (inactive). The luciferase signal in test [5] is 112 AU (inactive).
On to `O=C(CCNNC(=O)c1ccncc1)NCc1ccccc1`, for which the call in test [1] was inactive. Besides, the z-score was -0.952 (inactive) and 0.716 (inactive) in test [2] (setting [6]); -0.171 and 0.697 in test [2] (setting [7]); 0.035 (inactive) and 0.205 (inactive) and 0.305 (inactive) in test [3]. Also, the remaining NAD in test [4] is 10 nM (inactive). The luciferase signal in test [5] is 76 AU (inactive).
For the molecule `CCN(CC)CCOCCOC(=O)C1(c2ccccc2)CCCC1`, the molecule was called inactive in test [1]. The z-score in test [2] (setting [6]) is 0.546 (inactive); in test [2] (setting [7]), 0.186; in test [3], -0.64 (inactive) and -0.655 (inactive). Besides, in test [4], the remaining NAD was 10 nM (inactive). In test [5], the luciferase signal is 36 AU (inactive).
For `CCCCC1C(=O)N(c2ccccc2)N(c2ccccc2)C1=O`, the molecule was classed as inactive in test [1]. For the same molecule, the z-score in test [2] (setting [6]) is 0.0284 (inactive) and -1.01 (inactive) and 0.0538 (inactive); in test [2] (setting [7]) it was 0.0743 and -0.296 and -0.0136; in test [3] it was 0.865 (inactive) and 0.7 (inactive). For the same molecule, the remaining NAD in test [4] is 10 nM (inactive). In test [5], the luciferase signal was 156 AU (active).
Take `CSc1ccc2c(c1)C(N1CCN(C)CC1)Cc1ccccc1S2` (centres undefined): the call in test [1] was inactive. Besides, the z-score in test [2] (setting [6]) is -0.294 (inactive) and -0.887 (inactive); in test [2] (setting [7]), 0.279 and -1.2; in test [3] it was -1.29 (inactive) and -1.22 (inactive) and -2.1 (inactive). The remaining NAD in test [4] is 10 nM (inactive).
Consider `CN1CCN(CC(=O)N2c3ccccc3C(=O)Nc3cccnc32)CC1`, for which the call in test [1] was inactive. The z-score in test [2] (setting [6]) is 0.149 (inactive) and -0.644 (inactive); in test [2] (setting [7]) it was -0.103 and -0.194; in test [3], 1.01 (inactive) and 0.81 (inactive). The remaining NAD in test [4] is 10 nM (inactive). Further, the luciferase signal in test [5] is 188 AU (inactive).
In the case of `CCN(CC)CCNC(=O)c1cc(Cl)c(N)cc1OC`, in test [1], the result was inactive. Also, the z-score is -1.13 (inactive) and 0.206 (inactive) and 0.37 (inactive) in test [2] (setting [6]); -0.268 and 0.0241 and 0.87 in test [2] (setting [7]); -0.285 (inactive) and 0.055 (inactive) and 0.595 (inactive) in test [3]. Also, the remaining NAD in test [4] is 10 nM (inactive). The luciferase signal in test [5] is 100 AU (inactive).

(Values after PubChem BioAssay.)
